Data on 40 sequences can be found in the OligoGym collection.
Further: reference of the scale not given here.

One assay has as its target INF2. Kind of assay: pooled miR-30 sensor sort-seq; sequence = guide strand. The note with it: shRNA.
For TTCAATCTCGTGCTTCTCGGGA, the sensor-assay potency score (higher = more potent) was -0.3. On the same count and under the same terms, the same measure for TAGCTCAAACACCTGCTTCTTC: -0.118; for TTTTGATTAAACCTTGCTGGGC: -0.764; for TTGCATTTTGATTAAACCTTGC: -0.249. Regarding TCAGTGGTTAGGACATCGCTGG, the sensor-assay potency score (higher = more potent) is -0.678. For TTCAGCAATGTGCTGATCTTGA, the sensor-assay potency score (higher = more potent) is -0.209. Take TTCATGACAATGCTGAAGCGGT: the sensor-assay potency score (higher = more potent) was -0.245.

The target in a further assay is INO80B. The description is as above. The note with it: shRNA.
Take ATTATCCACAACCATAAGGGGA: the sensor-assay potency score (higher = more potent) was -1.17. For TAACCCTCCTGATAGGTCCCGA, the sensor-assay potency score (higher = more potent) was -0.336. Regarding TTACTGTCTTCATCCAGCCAGG, the sensor-assay potency score (higher = more potent) was -0.737. TTGTGTTTCTTCTTGTGCTTCT displayed a sensor-assay potency score (higher = more potent) of 0.567. Sequence TTTGAGTTTGAGCTGAGGCTTG returned a sensor-assay potency score (higher = more potent) of -0.36.

As for TTCCTGATGGTGTTTCTTCTTG, the sensor-assay potency score (higher = more potent) is -0.564. ATTACTGTCTTCATCCAGCCAG came in with a sensor-assay potency score (higher = more potent) of -0.0733. The sequence TCTGGGATCACAGTGAAGGTAG returned a sensor-assay potency score (higher = more potent) of 0.138. In turn, TTTTCTTGTGCACTCCATGGCC showed a sensor-assay potency score (higher = more potent) of -0.4. In turn, TTATCCACAACCATAAGGGGAG gave a sensor-assay potency score (higher = more potent) of -0.805.

In the case of TTCTTGTGCACTCCATGGCCAT, the sensor-assay potency score (higher = more potent) was -1.62. For the sequence TTGAGTTTGAGCTGAGGCTTGG, the sensor-assay potency score (higher = more potent) was -0.366.

A further assay concerns the target INO80C. Described as above. Conditions: shRNA.
Sequence TTGCTGTTCCGGACTATTCCGG displayed a sensor-assay potency score (higher = more potent) of -0.701. Turning to TGTAGTTGGCAAGCAGACCTGA, the sensor-assay potency score (higher = more potent) was -0.0597.

TTCTGTTCTTCTTGCCAGCTAC gave a sensor-assay potency score (higher = more potent) of -0.723.

As for TTTACTTGAGGCAACAACTGAA, the sensor-assay potency score (higher = more potent) was determined as 0.108.

For the sequence TTTTGAAACAGCTTTCCACTTC, the sensor-assay potency score (higher = more potent) amounted to 0.164.

Sequence TACTGAAGTAGTTAGGATCGTT returned a sensor-assay potency score (higher = more potent) of 0.332. Same read-out and setting: the same measure for TTACTTGAGGCAACAACTGAAG: -0.863; for TTCAATGGTGCTGAACCGCAGT: -0.122.

As to TTGGAGGGAAAACACACACTAA, the sensor-assay potency score (higher = more potent) is -1.27.

With TATAATTTAATTCAGCAGGAAA, the sensor-assay potency score (higher = more potent) is -1.3. TGAAACATCAGAATACTTCTTA had a sensor-assay potency score (higher = more potent) of 1.15. As to ATTTGTTTCAGGTTCTTCCAGG, the sensor-assay potency score (higher = more potent) is -0.776.

A further assay has as its target INPP5F. Described as above. Conditions: shRNA.
With TACCAAGTTAATAATAACCTGT, the sensor-assay potency score (higher = more potent) is -0.241. TTAGTGTCTGAACATTCTCAAA had a sensor-assay potency score (higher = more potent) of -1.6.

In the case of TTCCTTTTCACTTCTGTCCAGC, the sensor-assay potency score (higher = more potent) is -0.59.

As for TTGGGTAATACTAGCAACCTGG, the sensor-assay potency score (higher = more potent) is -0.472.

In turn, TAATCTTCTCTCTTCCTGCCTG returned a sensor-assay potency score (higher = more potent) of 0.168. Turning to TTCTTTGTATCTGTAGTGCAGT, the sensor-assay potency score (higher = more potent) was -0.359. Still for that read-out and setting: the same measure for TTACTTTATCAACTTCATCATC: -1.34.

Take TTCGTTTATAGCGCATTCCTGC: the sensor-assay potency score (higher = more potent) was -0.611.

On to TTCATTTGAAACTTGATTGGTC, for which the sensor-assay potency score (higher = more potent) came out at 0.857.
